# Experimental data as given in PubChem BioAssay AID1159580 (chemical genetic matrix, 2015).
# Values joined by “and” are separate entries in the source; they are usually repeats but may differ in a detail not shown here. Identical values can stand only once. Hit rate of the full screen: of about 5,500 compounds, about 2,000 (36%) were called active. Inconclusive results (about 18%) are left out. The list shows a part of the results. A number with no mark means an inactive call. Rule as the data show it: active = normalized growth mostly below about 0.91 (no sharp cut-off); inconclusive = no clear call, values can overlap the other calls; inactive = mostly above about 0.92.
# Assay: chemical genetic growth profiling, strain panel (AID 1159580);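 also: tested at 20 µM; growth read once vehicle control cultures reached saturation at 30 °C; 1 = growth at the plate median or of vehicle wells; lower values mean less growth of the strain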
# Settings: growth OD
smiles,measurement,setting,value
CC12CCC3c4ccc(OC(=O)c5ccccc5)cc4CCC3C1CCC2O (configuration not stated),normalized growth,"S. cerevisiae deletion strains, locus YBR021W, strain FUR4, hits give low values",1.06
same,normalized growth,"S. cerevisiae deletion strains, locus YBR229C, strain ROT2, hits give low values",1
same,normalized growth,"S. cerevisiae deletion strains, locus YCL029C, strain bik1, hits give low values",1
same,normalized growth,"S. cerevisiae deletion strains, locus YDL035C, strain GPR1, hits give low values",1
same,normalized growth,"S. cerevisiae deletion strains, locus YDL074C, strain BRE1, hits give low values",0.981
same,normalized growth,"S. cerevisiae deletion strains, locus YDL101C, strain DUN1, hits give low values",0.992
same,normalized growth,"S. cerevisiae deletion strains, locus YDL134C, strain PPH21, hits give low values",1
same,normalized growth,"S. cerevisiae deletion strains, locus YDL185W, strain tfp1, hits give low values",0.999
same,normalized growth,"S. cerevisiae deletion strains, locus YDL192W, strain arf1, hits give low values",0.995
same,normalized growth,"S. cerevisiae deletion strains, locus YDR101C, strain arx1, hits give low values",0.99
same,normalized growth,"S. cerevisiae deletion strains, locus YDR162C, strain NBP2, hits give low values",1.02
same,normalized growth,"S. cerevisiae deletion strains, locus YDR318W, strain mcm21, hits give low values",0.99
same,normalized growth,"S. cerevisiae deletion strains, locus YDR388W, hits give low values",0.993
same,normalized growth,"S. cerevisiae deletion strains, locus YDR502C, strain sam2, hits give low values",1
same,normalized growth,"S. cerevisiae deletion strains, locus YEL061C, strain CIN8, hits give low values",1.01
same,normalized growth,"S. cerevisiae deletion strains, locus YER110C, hits give low values",1
same,normalized growth,"S. cerevisiae deletion strains, locus YER155C, strain BEM2, hits give low values",1.01
same,normalized growth,"S. cerevisiae deletion strains, locus YER167W, strain BCK2, hits give low values",1
same,normalized growth,"S. cerevisiae deletion strains, locus YGL078C, strain dbp3, hits give low values",1
same,normalized growth,"S. cerevisiae deletion strains, locus YGL086W, strain mad1, hits give low values",1
same,normalized growth,"S. cerevisiae deletion strains, locus YGL248W, strain PDE1, hits give low values",0.992
same,normalized growth,"S. cerevisiae deletion strains, locus YGR135W, strain pre9, hits give low values",0.997
same,normalized growth,"S. cerevisiae deletion strains, locus YGR229C, strain SMI1, hits give low values",1.02
same,normalized growth,"S. cerevisiae deletion strains, locus YGR252W, strain gcn5, hits give low values",1
same,normalized growth,"S. cerevisiae deletion strains, locus YHR030C, strain SLT2, hits give low values",1.01 and 1.03
same,normalized growth,"S. cerevisiae deletion strains, locus YHR079C, strain IRE1 (second series), hits give low values",1
same,normalized growth,"S. cerevisiae deletion strains, locus YHR079C, strain IRE1, hits give low values",1.05
same,normalized growth,"S. cerevisiae deletion strains, locus YHR094C, strain hxt1, hits give low values",0.995
same,normalized growth,"S. cerevisiae deletion strains, locus YHR129C, strain ARP1, hits give low values",1
same,normalized growth,"S. cerevisiae deletion strains, locus YHR200W, strain rpn10, hits give low values",1
same,normalized growth,"S. cerevisiae deletion strains, locus YIL066C, strain RNR3, hits give low values",1
same,normalized growth,"S. cerevisiae deletion strains, locus YIL073C, strain SPO22, hits give low values",1.03
same,normalized growth,"S. cerevisiae deletion strains, locus YIL125W, strain kgd1, hits give low values",0.994
same,normalized growth,"S. cerevisiae deletion strains, locus YIR030C, strain dcg1, hits give low values",0.997
same,normalized growth,"S. cerevisiae deletion strains, locus YJL095W, strain BCK1, hits give low values",0.958 and 1.01
same,normalized growth,"S. cerevisiae deletion strains, locus YJL134W, strain LCB3, hits give low values",1.01
same,normalized growth,"S. cerevisiae deletion strains, locus YJL168C, strain set2, hits give low values",0.989
same,normalized growth,"S. cerevisiae deletion strains, locus YJL187C, strain SWE1 (second series), hits give low values",1
same,normalized growth,"S. cerevisiae deletion strains, locus YJR043C, strain POL32, hits give low values",1.01
same,normalized growth,"S. cerevisiae deletion strains, locus YJR066W, strain TOR1, hits give low values",0.963
same,normalized growth,"S. cerevisiae deletion strains, locus YJR075W, strain HOC1, hits give low values",1.01
same,normalized growth,"S. cerevisiae deletion strains, locus YKL009W, strain mrt4, hits give low values",1
same,normalized growth,"S. cerevisiae deletion strains, locus YKL068W, hits give low values",1.01
same,normalized growth,"S. cerevisiae deletion strains, locus YKL085W, strain MDH1 (second series), hits give low values",1
same,normalized growth,"S. cerevisiae deletion strains, locus YKL085W, strain MDH1, hits give low values",1
same,normalized growth,"S. cerevisiae deletion strains, locus YKL190W, strain CNB1, hits give low values",1.01
same,normalized growth,"S. cerevisiae deletion strains, locus YKR001C, strain vps1, hits give low values",0.945
same,normalized growth,"S. cerevisiae deletion strains, locus YLR039C, strain RIC1, hits give low values",0.755
same,normalized growth,"S. cerevisiae deletion strains, locus YLR058C, strain SHM2, hits give low values",1.01
same,normalized growth,"S. cerevisiae deletion strains, locus YLR102C, strain apc9, hits give low values",0.991
same,normalized growth,"S. cerevisiae deletion strains, locus YLR113W, strain HOG1, hits give low values",1.02
same,normalized growth,"S. cerevisiae deletion strains, locus YLR262C, strain YPT6, hits give low values",0.606 (active)
same,normalized growth,"S. cerevisiae deletion strains, locus YLR268W, strain sec22, hits give low values",1
same,normalized growth,"S. cerevisiae deletion strains, locus YLR330W, strain CHS5, hits give low values",1.02
same,normalized growth,"S. cerevisiae deletion strains, locus YLR342W, strain FKS1 (second series), hits give low values",0.999
same,normalized growth,"S. cerevisiae deletion strains, locus YLR371W, strain rom2, hits give low values",0.995
same,normalized growth,"S. cerevisiae deletion strains, locus YLR418C, strain cdc73, hits give low values",0.949
same,normalized growth,"S. cerevisiae deletion strains, locus YML016C, strain PPZ1, hits give low values",1.01
same,normalized growth,"S. cerevisiae deletion strains, locus YML032C, strain rad52, hits give low values",0.992
same,normalized growth,"S. cerevisiae deletion strains, locus YML124C, strain tub3, hits give low values",0.999
same,normalized growth,"S. cerevisiae deletion strains, locus YMR078C, strain ctf18, hits give low values",0.988
same,normalized growth,"S. cerevisiae deletion strains, locus YMR223W, strain ubp8, hits give low values",1
same,normalized growth,"S. cerevisiae deletion strains, locus YMR263W, strain SAP30, hits give low values",1.01
same,normalized growth,"S. cerevisiae deletion strains, locus YMR307W, strain GAS1, hits give low values",1.22
same,normalized growth,"S. cerevisiae deletion strains, locus YNL067W, strain RPL9B, hits give low values",1.01
same,normalized growth,"S. cerevisiae deletion strains, locus YNL128W, strain TEP1, hits give low values",1.04
same,normalized growth,"S. cerevisiae deletion strains, locus YNL153C, strain GIM3, hits give low values",0.997
same,normalized growth,"S. cerevisiae deletion strains, locus YNL183C, strain NPR1, hits give low values",0.934
same,normalized growth,"S. cerevisiae deletion strains, locus YNL233W, strain BNI4, hits give low values",0.97
same,normalized growth,"S. cerevisiae deletion strains, locus YNL250W, strain rad50, hits give low values",1
same,normalized growth,"S. cerevisiae deletion strains, locus YNL271C, strain bni1, hits give low values",0.992
same,normalized growth,"S. cerevisiae deletion strains, locus YNL298W, strain CLA4, hits give low values",0.993
same,normalized growth,"S. cerevisiae deletion strains, locus YNL307C, strain MCK1, hits give low values",0.926
same,normalized growth,"S. cerevisiae deletion strains, locus YNR052C, strain pop2, hits give low values",1
same,normalized growth,"S. cerevisiae deletion strains, locus YOL006C, strain TOP1, hits give low values",0.921
same,normalized growth,"S. cerevisiae deletion strains, locus YOL012C, strain htz1",0.873
same,normalized growth,"S. cerevisiae deletion strains, locus YOL147C, strain pex11, hits give low values",1
same,normalized growth,"S. cerevisiae deletion strains, locus YOR061W, strain CKA2, hits give low values",1
same,normalized growth,"S. cerevisiae deletion strains, locus YOR069W, strain VPS5, hits give low values",1.01
same,normalized growth,"S. cerevisiae deletion strains, locus YOR136W, strain idh2, hits give low values",1
same,normalized growth,"S. cerevisiae deletion strains, locus YOR144C, strain elg1, hits give low values",1
same,normalized growth,"S. cerevisiae deletion strains, locus YOR184W, strain ser1, hits give low values",0.974
same,normalized growth,"S. cerevisiae deletion strains, locus YOR231W, strain MKK1, hits give low values",1.03
same,normalized growth,"S. cerevisiae deletion strains, locus YOR316C, strain cot1, hits give low values",0.992
same,normalized growth,"S. cerevisiae deletion strains, locus YPL055C, strain LGE1, hits give low values",1
same,normalized growth,"S. cerevisiae deletion strains, locus YPL256C, strain CLN2, hits give low values",1.06
same,normalized growth,"S. cerevisiae deletion strains, locus YPR119W, strain clb2, hits give low values",0.994
same,normalized growth,"S. cerevisiae deletion strains, locus YPR141C, strain kar3, hits give low values",1
same,normalized growth,"S. cerevisiae deletion strains, locus YPR163C, strain tif3, hits give low values",1.01
same,normalized growth,"S. cerevisiae deletion strains, locus YPR167C, strain met16, hits give low values",1
same,normalized growth,"S. cerevisiae deletion strains, strain wtn01, hits give low values",0.996
same,normalized growth,"S. cerevisiae strains, strain wild type, hits give low values",1
